Activity calls are given as the source filed them. How the source made its calls: active means hit-call score of the fitted dose curve at least 0.9, where 1 is the maximum; inactive means score below 0.9.

The assay in a line: ATG_FoxO_CIS: Attagene CIS-FACTORIAL HepG2 Assay for human Forkhead box O (FoxO) (AID 2282943). The following applies: HepG2 Attagene cis-reporter, FoxO element, mRNA; actives raise or lower the signal. An outline of the steps:
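Read-out: fluorescence of 6-FAM-labelled reporter cDNA fragments resolved by capillary electrophoresis. Transiently transfected HepG2 cells were dosed for 24 h; activity fitted in both directions relative to DMSO controls.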
For `CCOS(=O)(=O)OCC`, the result was inactive.
The entry for `ClC(Cl)(Cl)c1ccccc1` is “inactive”; for `CC(C)(C)N(NC(=O)c1ccc(Cl)cc1)C(=O)c1ccccc1` it is “inactive”; for `CCN(CC)c1ccccc1` it is “inactive”.
The entry for `CCCCN(CCCC)SN(C)C(=O)Oc1cccc2c1OC(C)(C)C2` is “inactive”.
The entry for `CCOP(=S)(OCC)SCSCC` is “inactive”; for `CCCCCCCc1ccc(O)cc1` it is “inactive”.
Consider `O=C(O)C=CC(F)(C(F)(F)F)C(F)(F)F`, for which the compound was called inactive.
The entry for `CC(Cc1ccc(OCC(=O)O)cc1)NCC(O)c1csc(C(F)(F)F)n1` (centres undefined) is “inactive”; for `CCC(C)(C)c1ccc(O)cc1` it is “inactive”; for `O=S(=O)(F)C(F)(F)C(F)(F)C(F)(F)C(F)(F)C(F)(F)C(F)(F)C(F)(F)C(F)(F)F` it is “inactive”.
The entry for `N#Cc1c(-c2ccc(Cl)cc2)[nH]c(C(F)(F)F)c1Br` is “inactive”; for `O=P(Oc1ccccc1)(Oc1ccccc1)Oc1ccccc1` it is “inactive”.
Next, `O=[N+]([O-])c1ccc(Cl)c(Cl)c1`: “inactive”; `C/C(=N\NC(=O)Nc1cc(F)cc(F)c1)c1ncccc1C(=O)O`: “inactive”.
As for `Nc1ccc(Cl)cc1`, the call was inactive.
Next, `CC(O)C#N` (centres undefined): “inactive”; `C=C(C)C(=O)OCC1CO1` (centres undefined): “inactive”.
Turning to `CCCCN(CC)C(=O)SCCC`, the compound was called inactive.
The entry for `CCCCN(CCCC)N=O` is “inactive”; for `ClC(Cl)c1ccccc1` it is “inactive”.
Next, `c1ccc2c(c1)sc1ccccc12`: “inactive”; `Cc1ccc([N+](=O)[O-])cc1C`: “inactive”; `CCC1(c2ccccc2)C(=O)N=C(O)NC1=O` (centres undefined): “inactive”.
Next, `OCC(F)(F)OC(F)(F)C(F)(F)OC(F)(F)CO`: “inactive”; `CCOP(=S)(Oc1ccc([N+](=O)[O-])cc1)c1ccccc1` (centres undefined): “inactive”; `CCOP(=S)(OCC)SCn1nnc2ccccc2c1=O`: “inactive”.
As to `CC(C)(C)OOC(C)(C)C`, the compound was called inactive.
`Nc1ccc(Sc2ccc(N)cc2)cc1`: the compound was classed as inactive.
The entry for `CN(C)C(=O)Cl` is “inactive”; for `CCCCc1ccc(O)cc1` it is “inactive”.
In the case of `c1ccc(OP(Oc2ccccc2)Oc2ccccc2)cc1`, the outcome was inactive.
Next, `CC(Cl)(Cl)C(=O)O`: “inactive”; `OCC(F)(F)OC(F)(F)C(F)(F)OC(F)(F)C(F)(F)OC(F)(F)CO`: “inactive”; `O=C(O)C1C(C(=O)O)C2(Cl)C(Cl)=C(Cl)C1(Cl)C2(Cl)Cl` (centres undefined): “inactive”.
Next, `O=P1(N(CCCl)CCCl)NCCCO1` (centres undefined): “inactive”; `O=C(O)C(F)(OC(F)(F)C(F)(F)C(F)(F)F)C(F)(F)F` (centres undefined): “inactive”.
`CCCCc1ccccc1`: the compound was classed as inactive.
The entry for `N#Cc1cc([N+](=O)[O-])ccc1N` is “inactive”.

The values are drawn from PubChem BioAssay (EPA / NIEHS).
